Experimental data: PubChem BioAssay (NCI)
The panel holds about 83,000 compounds, 20% with a hit somewhere; the sample as a whole holds those more often.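 Note: values are percent growth. 100 is the growth of untreated cells, values between 100 and 0 indicate rising inhibition; between -100 and 0 indicates cell death.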 A number with no mark means an inactive call. The source made the active and inactive calls. Rule for the calls: active = growth percent below 10; inactive = the rest.

Assays:
Test in all cases: NCI-60 one-dose screen, 48 h (100 = growth as untreated, 0 = no growth, -100 = all killed)
Details in all cases: 10 µM unless noted
DU-145 prostate = tested on: DU-145 prostate
K-562 leukemia = tested on: K-562 leukemia
MALME-3M melanoma = tested on: MALME-3M melanoma
MDA-MB-231 breast = tested on: MDA-MB-231 breast
SF-268 CNS = tested on: SF-268 CNS
SF-295 CNS = tested on: SF-295 CNS
SF-539 CNS = tested on: SF-539 CNS
UACC-257 melanoma = tested on: UACC-257 melanoma
M14 melanoma = tested on: M14 melanoma
HCT-15 colon = tested on: HCT-15 colon
HT29 colon = tested on: HT29 colon
SNB-75 CNS = tested on: SNB-75 CNS
SNB-19 CNS = tested on: SNB-19 CNS
U251 CNS = tested on: U251 CNS
PC-3 prostate = tested on: PC-3 prostate
SK-MEL-5 melanoma = tested on: SK-MEL-5 melanoma
UACC-62 melanoma = tested on: UACC-62 melanoma
LOX IMVI melanoma = tested on: LOX IMVI melanoma
SK-MEL-28 melanoma = tested on: SK-MEL-28 melanoma

| SMILES | growth (DU-145 prostate) | growth (K-562 leukemia) | growth (MALME-3M melanoma) | growth (MDA-MB-231 breast) | growth (SF-268 CNS) | growth (SF-295 CNS) | growth (SF-539 CNS) | growth (UACC-257 melanoma) | growth (M14 melanoma) | growth (HCT-15 colon) | growth (HT29 colon) | growth (SNB-75 CNS) | growth (SNB-19 CNS) | growth (U251 CNS) | growth (PC-3 prostate) | growth (SK-MEL-5 melanoma) | growth (UACC-62 melanoma) | growth (LOX IMVI melanoma) | growth (SK-MEL-28 melanoma) |
| --- | --- | --- | --- | --- | --- | --- | --- | --- | --- | --- | --- | --- | --- | --- | --- | --- | --- | --- | --- |
| COc1ccc(C(O)c2cc3c(N)c(C(=O)Nc4ccc(Cl)cc4)sc3nc2C)cc1 (centres undefined) | 6.92% (active) | 3.42% (active) | 21% | 41.8% | 42.8% | 14.5% | 20.7% | 56.4% | 7.86% (active) | 12.3% | -6.54% (active) | -22.5% (active) | 37.2% | 20.2% | 21.4% | 15.4% | 17.3% | 29.2% | 59.6% |
| O=C(N/N=C/c1ccc(O)c(O)c1)c1sc2ccccc2c1Cl | 108% | 95.9% | 96.8% | 101% | 77.9% | 114% | 52.2% | 111% | 97.7% | 33.9% | 105% | 83.2% | 59.4% | 59.2% | 66.6% | 81.8% | 73.8% | 68.7% | 56.8% |
| CN1CCN(c2cnc(C(=O)Nc3cc(F)cc4cccnc34)cn2)CC1 | 72.3% | 16.9% | 42.2% | 33.4% | 93.7% | 94.3% | 71.8% | 44.8% | 51.4% | 30.8% | 42.6% | 95.2% | 87.4% | 79.9% | 21.4% | 89.2% | 95.3% | 59.6% | 67.8% |
| COc1cc(/C=C2\C(=O)N(Cc3ccc(Cl)cc3)c3ccccc32)cc(OC)c1OC | -39.1% (active) | 8.83% (active) | 65.5% | 23.3% | 10.9% | 40.9% | 23.3% | 21.9% | 37.7% | -37.7% (active) | 8.97% (active) | 12.5% | 50.3% | 3.6% (active) | 38.6% | 41.6% | 22.2% | -57.1% (active) | -42.6% (active) |
| Fc1ccc(C2CC(c3cccc(Nc4ccncc4)c3)=NN2c2cc(Cl)cc(Cl)c2)cc1 (centres undefined) | 30.2% | 0.115% (active) | 15.3% | 61.4% | 72.4% | 63.3% | 83% | 85.9% | 104% | -42.3% (active) | -21.5% (active) | 72.2% | 82.3% | -29.5% (active) | 26% | 84.7% | 98.7% | -83% (active) | 20.2% |
| O=C(Nc1ccc2ncnc(Nc3ccc(Oc4cccc(F)c4)c(Cl)c3)c2c1)c1ccc(CNCCO)cc1 | 7.74% (active) | -8.41% (active) | 2.04% (active) | -67.2% (active) | 56% | 19.6% | 33.9% | 99.1% | -45.9% (active) | 22.8% | -69.2% (active) | 65.1% | 58.8% | -34% (active) | 27.7% | 73.7% | 106% | -76.2% (active) | -44.9% (active) |
| CC(N)C(=O)NNc1n[nH]c(=S)n1N (centres undefined) | 109% | 107% | 94% | 105% | 94.2% | 94.7% | 100% | 98.8% | 95.2% | 93.9% | 109% | 92.8% | 99.1% | 103% | 99.6% | 97.5% | 102% | 98.5% | 102% |
| CCCCCCCCCCN=C(N)N=C(N)N | 79.1% | 21.3% | 30.4% | 38.8% | 33.1% | 42.8% | 58.5% | 48.5% | 48.2% | 71.1% | 41.6% | 3.65% (active) | 38.7% | 34.8% | 22.1% | 4.63% (active) | 37.2% | 47.3% | 63.3% |
| COc1ccc(-c2nn(Cc3ccccc3)c3c2-c2oncc2CC3)cc1OC | 97.4% | 90.5% | 138% | 77.8% | 104% | 96.5% | 93.3% | 89.9% | 127% | 93.4% | 108% | 105% | 104% | 93.1% | 86.6% | 102% | 86.8% | 86.2% | 105% |
| CC1(C)CCCN1CCCN1c2ccccc2Sc2ccc(Cl)cc21 | 78.5% | 14.2% | 67.2% | 45.5% | 76.3% | 68.2% | 78.2% | 105% | 39.1% | 50.7% | 26.4% | 91% | 69.1% | 58.3% | 52.6% | 2.18% (active) | 75.6% | 57.9% | 72% |
| Cc1cccc(Oc2ccc(Nc3ncnc4ccc(NC(=O)CNCCO)cc34)cc2Cl)c1 | 44.3% | 13.5% | 70.5% | 74.3% | 61.7% | 79.9% | 64.6% | 93.4% | 74.3% | 62.6% | 38.4% | 77.1% | 65.6% | 44.9% | 61.4% | 77.6% | 97.6% | 14.6% | 68.8% |
| Clc1cc(Cl)cc(N2N=C(c3cccc(Nc4ccncc4)c3)CC2c2ccc3c(c2)OCO3)c1 (centres undefined) | 28.9% | 3.33% (active) | -40.2% (active) | 33.1% | 72.1% | 40.7% | 83.3% | 51.2% | 85.3% | -66.7% (active) | 0.164% (active) | 67.5% | 81.9% | -43.6% (active) | 28.7% | 58.9% | 97.6% | -84.3% (active) | -82.4% (active) |
| CN1C(=O)N(C)C2NC(N/N=C/c3ccccc3)=NC21 (centres undefined) | 108% | 107% | 97.9% | 104% | 99.8% | 101% | 94.9% | 98.8% | 98.8% | 103% | 111% | 76.3% | 102% | 101% | 95.6% | 102% | 100% | 96.5% | 102% |
| O=C1c2cccnc2C(=O)c2nc3cc(N4CCN(C5CC5)CC4)ccc3nc21 | -75.9% (active) | 0.866% (active) | -100% (active) | 15.1% | 12.5% | -88.9% (active) | -99.4% (active) | -84.5% (active) | -91.2% (active) | -58.8% (active) | -21.3% (active) | -64.7% (active) | -81.5% (active) | -32.6% (active) | 11.6% | -98.1% (active) | -98.5% (active) | -46.5% (active) | -76.9% (active) |
| COc1ccc(C2CC(c3cccc(Nc4ccncc4)c3)=NN2c2ccc(Cl)cc2)cc1 (centres undefined) | 23.6% | 0.0732% (active) | -49.9% (active) | 40.6% | 62.1% | 53.9% | 76.4% | 12.6% | 100% | -53.3% (active) | -20.2% (active) | 54.9% | 90.4% | -40% (active) | 30.9% | 61.3% | 97% | -80.5% (active) | -80.7% (active) |
| CNC(=O)c1c(NC(=O)c2ccc(C(C)C)cc2)sc2c(CN(C)C)c(O)ccc12 | 97.4% | -7.46% (active) | 88.5% | 95% | 90.8% | 97.7% | 97.3% | 110% | 86.8% | 14.2% | 87.1% | 98.1% | 103% | 81.7% | 79.4% | 96% | 99.9% | 57.3% | 94.5% |
